Test [1] in a line: Quantitative High-Throughput drug screen in 47 multiple myeloma cell lines against the NCATS MIPE library collection: KHM11_PLB cell viability assay (AID 1918962). Also: nearly all actives have a fitted effect of over 35% in size. Also: potency is read from the fitted curve at half-maximal effect. A digest of the protocol:
(§1)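 CellTiter-Glo luminescence (ATP) after 48 h compound exposure, 37C/5% CO2; 500 cells/well; MIPE 4.0 approved/investigational drugs pinned in; DMSO = 100%, media only = 0% viability.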

A short description of test [2]: Quantitative High-Throughput drug screen in 47 multiple myeloma cell lines against the NCATS MIPE library collection: JIM3_ECACC cell viability assay (AID 1918963; also: nearly all actives have a fitted effect of over 35% in size; also: potency is read from the fitted curve at half-maximal effect). A digest of the protocol:
as §1

The nature of test [3]: Quantitative High-Throughput drug screen in 47 multiple myeloma cell lines against the NCATS MIPE library collection: JJN3_DSMZ cell viability assay (AID 1918966; also: nearly all actives have a fitted effect of over 50% in size; also: potency is read from the fitted curve at half-maximal effect). A digest of the protocol: (§2)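 Luminescent ATP measurement with CellTiter-Glo gives viability, scaled between DMSO-only wells (100%) and media-only wells (0%). Cells, 500 per well, faced library compounds for 48 hours at 37C.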

Test [4] in a line: Quantitative High-Throughput drug screen in 47 multiple myeloma cell lines against the NCATS MIPE library collection: H1112_PLB cell viability assay (AID 1918967; also: nearly all actives have a fitted effect of over 30% in size; also: potency is read from the fitted curve at half-maximal effect). A digest of the protocol:
as §2

The nature of test [5]: Quantitative High-Throughput drug screen in 47 multiple myeloma cell lines against the NCATS MIPE library collection: Karpas25_ECACC cell viability assay (AID 1918968; also: nearly all actives have a fitted effect of over 35% in size; also: potency is read from the fitted curve at half-maximal effect). A digest of the protocol: as §2
The nature of test [6]: Quantitative High-Throughput drug screen in 47 multiple myeloma cell lines against the NCATS MIPE library collection: KMS27_JCRB cell viability assay (AID 1918970). Also: nearly all actives have a fitted effect of over 30% in size. Also: potency is read from the fitted curve at half-maximal effect. The gist of the method:
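ATP-based viability (CellTiter-Glo luminescence) is measured in cells treated 48 h with approved and investigational drugs at 37 °C. Controls are DMSO-only wells for full viability and media-only wells for none.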

Test [7] can be described thus: Quantitative High-Throughput drug screen in 47 multiple myeloma cell lines against the NCATS MIPE library collection: Karpas417_ECACC cell viability assay (AID 1918961). The following applies: Karpas417 myeloma viability, CellTiter-Glo ATP luminescence, 48 h; viability (% of DMSO): at 45.8 µM (top of the series). A digest of the protocol: (§3)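 Myeloma cells (500 per well) were exposed to MIPE 4.0 compounds by pin transfer and incubated 48 hours at 37C, 5% CO2. Viability was read as ATP by CellTiter-Glo luminescence, normalised to DMSO (100%) and media-only (0%) wells.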
For orientation: In ATP-based viability assays light output follows the ATP content of the culture.

The nature of test [8]: Quantitative High-Throughput drug screen in 47 multiple myeloma cell lines against the NCATS MIPE library collection: KMS12BM_JCRB cell viability assay (AID 1918971). Also: nearly all actives have a fitted effect of over 35% in size. Also: potency is read from the fitted curve at half-maximal effect. A digest of the protocol:
(§4)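 We plated 500 myeloma cells per well, pinned in MIPE 4.0 compounds, and incubated for 48 hours at 37C. ATP was then quantified with CellTiter-Glo, with DMSO and media-only wells defining 100% and 0%.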

A short description of test [9]: Quantitative High-Throughput drug screen in 47 multiple myeloma cell lines against the NCATS MIPE library collection: KMS12PE_JCRB cell viability assay (AID 1918972). Also: nearly all actives have a fitted effect of over 30% in size. Also: potency is read from the fitted curve at half-maximal effect. A digest of the protocol: as §3
Test [10] in a line: Quantitative High-Throughput drug screen in 47 multiple myeloma cell lines against the NCATS MIPE library collection: KMS26_JCRB cell viability assay (AID 1918975). Also: nearly all actives have a fitted effect of over 45% in size. Also: potency is read from the fitted curve at half-maximal effect. The gist of the method: as §4
Test [11] is described as follows: Quantitative High-Throughput drug screen in 47 multiple myeloma cell lines against the NCATS MIPE library collection: NCIH929_DSMZ cell viability assay (AID 1918978). Also: nearly all actives have a fitted effect of over 35% in size. Also: potency is read from the fitted curve at half-maximal effect. The gist of the method:
(§5)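 Myeloma cells (500/well) treated with MIPE 4.0 compounds for 48 h at 37 °C, 5% CO2. Viability read as ATP via CellTiter-Glo luminescence after 5 min at RT; DMSO-only wells = 100%, media-only = 0% viability.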

The nature of test [12]: Quantitative High-Throughput drug screen in 47 multiple myeloma cell lines against the NCATS MIPE library collection: OCIMY1_PLB cell viability assay (AID 1918979). Also: nearly all actives have a fitted effect of over 35% in size. Also: potency is read from the fitted curve at half-maximal effect. The gist of the method: as §5
A short description of test [13]: Quantitative High-Throughput drug screen in 47 multiple myeloma cell lines against the NCATS MIPE library collection: MM1R_ATCC cell viability assay (AID 1918981). Also: nearly all actives have a fitted effect of over 35% in size. Also: potency is read from the fitted curve at half-maximal effect. A digest of the protocol:
as §5

Test [14] can be described thus: Quantitative High-Throughput drug screen in 47 multiple myeloma cell lines against the NCATS MIPE library collection: MMM1_PLB cell viability assay (AID 1918976). Also: nearly all actives have a fitted effect of over 35% in size. Also: potency is read from the fitted curve at half-maximal effect. A digest of the protocol: as §5
A short description of test [15]: Quantitative High-Throughput drug screen in 47 multiple myeloma cell lines against the NCATS MIPE library collection: MOLP8_DSMZ cell viability assay (AID 1918977). Also: nearly all actives have a fitted effect of over 45% in size. Also: potency is read from the fitted curve at half-maximal effect. A digest of the protocol:
as §5

Test [16] can be described thus: Quantitative High-Throughput drug screen in 47 multiple myeloma cell lines against the NCATS MIPE library collection: MM1S_ATCC cell viability assay (AID 1918980). Also: nearly all actives have a fitted effect of over 45% in size. Also: potency is read from the fitted curve at half-maximal effect. A digest of the protocol:
as §5

The nature of test [17]: Quantitative High-Throughput drug screen in 47 multiple myeloma cell lines against the NCATS MIPE library collection: KMS21BM_JCRB cell viability assay (AID 1918974). Also: potency is read from the fitted curve at half-maximal effect. The following applies: ATP luminescence, 48 h; viability: at 45.8 µM (top of the series). The gist of the method: as §2
Test [18] can be described thus: Quantitative High-Throughput drug screen in 47 multiple myeloma cell lines against the NCATS MIPE library collection: JIM1_ECACC cell viability assay (AID 1918964). The gist of the method: as §2
Test [19] in a line: Quantitative High-Throughput drug screen in 47 multiple myeloma cell lines against the NCATS MIPE library collection: INA6_PLB cell viability assay (AID 1918965; also: nearly all actives have a fitted effect of over 55% in size; also: potency is read from the fitted curve at half-maximal effect). The gist of the method:
as §3

A short description of test [20]: Quantitative High-Throughput drug screen in 47 multiple myeloma cell lines against the NCATS MIPE library collection: KMS20_JCRB cell viability assay (AID 1918973). Also: nearly all actives have a fitted effect of over 45% in size. Also: potency is read from the fitted curve at half-maximal effect. The gist of the method:
as §2

Results filed as inconclusive are left out. Activity calls are given as the source filed them. Calls follow the shape of the dose curve; as a rule, active = well fitted curve in the direction sought with a large enough effect; inconclusive = small, poorly fitted or top-dose-only effect, or another doubt; inactive = no such curve, though single readings can be large; an effect the other way counts as inactive or inconclusive.

Regarding `CCn1cc(C(=O)O)c(=O)c2cc(F)c(N3CCNCC3)nc21`, the Potency entry in test [1], in test [2], in test [3], in test [4], in test [5] and in test [6] was “inactive” each time.
Regarding `CNS(=O)(=O)Cc1ccc2[nH]cc(CCN(C)C)c2c1`, in [7], the viability (% of DMSO) was 103% (active). The Potency result in [2], in test [4], in test [6], in test [8], in test [9] and in [10] was “inactive” in each case. The Potency result in [11], in test [12] and in [13] was “inactive” each time.
In the case of `Cn1c(=O)c2c(ncn2CC(O)CO)n(C)c1=O` (stereo not given), the Potency result in test [1], in test [2], in test [4], in [5], in test [6] and in test [8] was “inactive” in each case. Moreover, the Potency entry in test [9], in test [10], in test [14], in test [15], in test [11] and in test [12] was “inactive” in each case. Moreover, the Potency entry in [16] and in [13] was “inactive” each time.
As for `COCCCOc1cc(C[C@@H](C[C@H](N)[C@@H](O)C[C@H](C(=O)NCC(C)(C)C(N)=O)C(C)C)C(C)C)ccc1OC`, the Potency result in [1], in [2], in [9], in test [10], in test [11] and in test [13] was “inactive” throughout. In addition, the Potency is 1.87 µM (active) in test [5] and 0.0743 µM (active) in test [16].
In the case of `CCC(=O)O[C@]1(C(=O)CCl)[C@@H](C)C[C@H]2[C@@H]3CCC4=CC(=O)C=C[C@]4(C)[C@@]3(F)[C@@H](O)C[C@@]21C`, the Potency result in test [1], in test [2], in [4], in [17], in test [10] and in test [15] was “inactive” throughout. Also, the Potency result in test [11], in test [12] and in test [13] was “inactive” each time. Also, the Potency is 14.8 µM (active) in test [8] and 16.6 µM (active) in [9].
Regarding `CC(C)(C#N)c1cc(Cn2cncn2)cc(C(C)(C)C#N)c1`, the Potency result in [1], in [2], in test [4], in [5], in test [6] and in test [9] was “inactive” in each case. Further, the Potency entry in test [10], in test [11], in [12], in test [16] and in [13] was “inactive” each time. Also, the Potency in test [14] was 1.32 µM (active).
For `CC1=C(C(=O)O)N2C(=O)[C@@H](NC(=O)C(N)c3ccccc3)[C@H]2SC1` (stereo not given in full), the Potency entry in [1], in test [4], in [5], in [9], in test [11] and in [12] was “inactive” in each case. Moreover, in test [13], the Potency result was “inactive”. The Potency in test [2] is 0.0017 µM (active).
Regarding `CCN(C)C(=O)Oc1cccc([C@H](C)N(C)C)c1`, the Potency entry in test [2], in [18], in test [19], in test [4], in test [5] and in [9] was “inactive” each time. Further, the Potency entry in test [15], in test [11], in [12] and in test [16] was “inactive” in each case.
In the case of `O=NN(CCCl)C(=O)NC1CCCCC1`, the Potency entry in test [1], in [2], in test [4], in test [6], in [8] and in test [9] was “inactive” in each case. The Potency entry in test [10], in [15], in test [11], in test [12], in test [16] and in test [13] was “inactive” throughout.
For the compound `CN(CCOc1ccc(CC2SC(=O)NC2=O)cc1)c1ccccn1` (stereo not given), the Potency entry in test [1], in test [2], in [4], in test [5], in test [9] and in [15] was “inactive” in each case. Besides, the Potency entry in test [11] and in test [12] was “inactive” throughout. Further, the values for the Potency in [14] and in [16] were 14.8 µM (active) and 16.6 µM (active), respectively.
For `CC1=CC(=O)c2ccccc2C1=O`, the Potency in test [2] is 23.5 µM (active); in test [19], 8.33 µM (active); in [3], 13.2 µM (active); in test [4], 20.9 µM (active); in [5], 9.35 µM (active); in [10] it was 10.5 µM (active). The Potency was 8.33 µM (active) in [14], 9.35 µM (active) in test [11], 18.7 µM (active) in test [16] and 9.35 µM (active) in [13]. In addition, the Potency result in test [18] and in test [9] was “inactive” in each case.
`Oc1c(Cl)cc(Cl)c2cccnc12`: the Potency in test [1] was 26.4 µM (active); in [2], 9.35 µM (active); in test [4], 11.8 µM (active); in test [5], 9.35 µM (active); in [8], 4.69 µM (active); in [9], 14.8 µM (active). The Potency in test [10] is 14.8 µM (active); in [14] it was 16.6 µM (active); in test [15], 11.8 µM (active); in [11], 10.5 µM (active); in test [12], 18.7 µM (active); in test [16], 7.43 µM (active). Further, the Potency in test [13] was 11.8 µM (active).
Turning to `Cc1nnc(NS(=O)(=O)c2ccc(N)cc2)s1`, the Potency entry in test [2], in test [4], in [14], in [11] and in test [12] was “inactive” each time. Moreover, the Potency in test [19] is 9.35 µM (active); in test [5], 8.33 µM (active); in test [6] it was 1.05 µM (active); in [9], 1.32 µM (active); in [17], 0.418 µM (active); in [16] it was 2.64 µM (active). For the same compound, the Potency in test [13] was 18.7 µM (active).
On to `CCN[C@H]1C[C@H](C)S(=O)(=O)c2sc(S(N)(=O)=O)cc21`, for which the Potency entry in test [2], in test [18], in test [4], in test [5], in test [6] and in test [8] was “inactive” each time. The Potency entry in test [9], in [20], in test [10], in test [15], in [11] and in test [12] was “inactive” throughout. In test [13], the Potency result is “inactive”.
As to `N=C(N)c1ccc(OCCCCCOc2ccc(C(=N)N)cc2)cc1`, the Potency in test [1] is 3.32 µM (active); in test [19], 3.72 µM (active); in [5], 2.96 µM (active); in test [8] it was 5.9 µM (active); in [9] it was 5.9 µM (active); in test [20] it was 10.5 µM (active). Further, the Potency in test [14] is 14.8 µM (active); in test [15], 5.26 µM (active); in [16] it was 16.6 µM (active); in test [13], 18.7 µM (active). For the same compound, in [18], the Potency entry is “inactive”.
Consider `NC(N)=NC(N)=NCCc1ccccc1`, for which the Potency in test [1] is 16.6 µM (active); in test [2], 4.69 µM (active); in [5], 5.26 µM (active); in test [8], 10.5 µM (active); in [17] it was 3.32 µM (active); in [14] it was 5.26 µM (active). Further, the Potency in [16] is 2.96 µM (active); in [13], 16.6 µM (active).

These data come from PubChem BioAssay (NCATS).
